For 94 molecules, inhibition results are on record in PubChem BioAssay AID1066 (SRMLSC, 2008).

The structures appear in SMILES notation. The campaign covered roughly 190,000 compounds. About 790 (0.42%) were called active. The sample holds actives, similar compounds and a random draw of the others, so the mix is not that of the screen. Values without a mark were called inactive.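 How the source made its calls: active means inhibition above a set limit, the median over all tested compounds plus 3 SD (cut at about 9.5% in these data); inconclusive means no clear call, values can overlap the other calls; inactive means the rest.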

For orientation: inhibition means the drop in the measured response relative to a control, in per cent.

This experiment concerns HMG-CoA reductase (Enterococcus faecalis, mvaE). As to the kind of experiment: inhibitors of E. faecalis class II HMGR, primary screen, biochemical, Enterococcus faecalis (AID 1066).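 Further: enzyme runs in reverse so mevalonate oxidation gives rising NADPH absorbance; 0% = complete reaction with DMSO and 100% = background rate lacking mevalonate.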 The following applies: purified E. faecalis HMGR, NADPH absorbance 340 nm kinetic; at 10 µM; stronger effect = higher value.
For the molecule `O=C(Nc1ccccc1)N1CCN(C(=O)Nc2ccccc2)CC1`, the inhibition is -2.68%.

For `CC(C)(C)C(=O)N1CCC[C@@]1(CO)C(=O)O`, the inhibition was -3.2%.

As for `CC(C)OC(=O)CN1C(=O)c2ccccc2C1=O`, the inhibition was 0.65%.

On to `Cc1ccc(NC(=O)CN2CCC(C(N)=O)CC2)cc1[N+](=O)[O-]`, for which the inhibition was -7.59%.

As for `COc1ccc(CCCc2nnc(SCc3nc4ccccc4c(=O)[nH]3)n2C)cc1`, the inhibition was 4.13%.

On to `O=C(CCN1c2ccccc2Sc2ccccc21)Nc1ccccc1`, for which the inhibition is -1.11%.

As to `C/C(=N\NC(=O)NC1CCCCC1)c1ccc(OC(F)F)cc1OC(F)F`, the inhibition is -0.33%.

Regarding `Cc1cc(C)c[n+](-c2nc3ccccc3nc2[N-]S(=O)(=O)c2cccs2)c1`, the inhibition is -2.15%.

Take `C/C(CC(=O)Nc1cccc(F)c1)=N\NC(=O)C(=O)NC1CCCCC1`: the inhibition was -2.25%.

As for `COc1ccc(NC(=O)c2sc(N)nc2-c2ccccc2)cc1`, the inhibition is 3.25%.

For the molecule `CC(C)(C)NC(=O)CN(C(=O)c1csnn1)c1ccccc1-c1ccccc1`, the inhibition is 3.37%.

Take `CCOc1ccc(N2C(=O)/C(=C/c3ccc(C)o3)N(C)C2=S)cc1`: the inhibition is -5.07%.

As for `CSc1ccccc1NC(=O)CN(C)CC(=O)Nc1cccc(Br)c1`, the inhibition is 3.22%.

With `CC(C)(C)N(CC#CCC(O)(c1ccccc1)C1CCCC1)CCO` (centres undefined), the inhibition is -1.31%.

As to `CCc1cc(CNC(=O)CC2C(=O)NCCN2CC2CCCCC2)on1` (centres undefined), the inhibition was 1.73%.

As for `CCc1ccc(CN2C(=O)c3ccccc3C2C(=O)NCC2CCCO2)cc1` (centres undefined), the inhibition was -2.1%.

Take `O=C(Cn1cnc([N+](=O)[O-])n1)NCCc1ccccc1`: the inhibition was 3.82%.

On to `CCOc1ccc(C(c2c(C)[nH][nH]c2=O)c2c(C)[nH][nH]c2=O)cc1OCC`, for which the inhibition was -2.78%.

In the case of `Cc1cc(NC(=O)CSc2nc3c(cc2C#N)CCCCC3)no1`, the inhibition was -2.85%.

As to `CCN(CC)c1ccc(S(=O)(=O)N2CCOCC2)cc1NC(=O)CSc1cccc[n+]1[O-]`, the inhibition is -6.45%.

`CCOC(=O)CNC(=O)CN1C(=O)CCSc2ccccc21`: the inhibition is 0.21%.

In the case of `CC(=O)Nc1ccc(S(=O)(=O)N2CCN(C3CCCCCCC3)CC2)cc1`, the inhibition was -5.25%.

Regarding `CC1(C)CCc2nc(SCc3ccccc3)c(C#N)cc2C1`, the inhibition was 13.3% (active).

For `Fc1ccccc1CNC(=S)Nc1ccc(Cl)cc1`, the inhibition is -0.98%.

Turning to `S=C(NCCc1ccccc1)NCc1ccccc1Cl`, the inhibition is 1.49%.

`Cc1cc(C(=O)COC(=O)C2CC2)c(C)n1-c1ccc(F)cc1`: the inhibition is 2.01%.

Turning to `CN1CCN(C(CNS(=O)(=O)c2cccs2)c2cccnc2)CC1` (centres undefined), the inhibition was -4.32%.

Consider `O=C(Nn1cnc2ccccc2c1=O)c1ccc([N+](=O)[O-])cc1Cl`, for which the inhibition is -1.28%.

As for `FC(F)Oc1ccccc1NC(=S)Nc1cccc(Cl)c1Cl`, the inhibition is -10.5%.

As for `C/C(=N\OCC(=O)Nc1ccc(Br)cc1)c1cccs1`, the inhibition was -3.94%.

Take `CNCC(O)CN1CCN(c2ccccc2OC)CC1` (centres undefined): the inhibition was -5.06%.

As to `COC(=O)C1=C(C)N(c2ccc(C)cc2)/C(=C/c2ccc(O)cc2)C1=O`, the inhibition is 1.84%.

In the case of `Fc1ccccc1Cn1cnc(NC(=S)NCCc2ccccc2)n1`, the inhibition was 15.6% (active).

With `Cc1ccc(S(=O)(=O)N2CCOCC2)cc1C(=O)OC1CCCCC1=O` (centres undefined), the inhibition is 11.2% (active).

Turning to `CSc1ccc(CNCCN2CCOCC2)cc1`, the inhibition is -2.23%.

Regarding `CCCCN(C(=O)/C=C/c1ccco1)c1c(N)n(CC(C)C)c(=O)[nH]c1=O`, the inhibition is 1.3%.

For the molecule `O=C(COC(=O)c1ccc(Cl)nc1)NCc1cccs1`, the inhibition was -2.01%.

With `CC(Sc1nnnn1C1CCCCC1)C(=O)O` (centres undefined), the inhibition is 3.4%.

On to `CCOC(=O)c1sc(NC(=O)c2cc(S(=O)(=O)N3CCOCC3)ccc2C)nc1C`, for which the inhibition is -0.38%.

Take `Cc1ccc(Cl)c(NC(=O)CN(C)CC(=O)Nc2ccc(F)c(F)c2F)c1Cl`: the inhibition was -3.18%.

Take `Cc1[nH][nH]c(=O)c1C(c1ccc2c(c1)OCO2)c1c(C)[nH][nH]c1=O`: the inhibition was 4.7%.

As to `CCOc1cc(-c2cc(-c3ccc(OC)cc3)nc(N)c2C#N)ccc1O`, the inhibition was -5.02%.

Consider `CCOC(=O)Cn1nnnc1C`, for which the inhibition is -2.01%.

`CN(CC(=O)Nc1ccccc1F)CC(=O)Nc1ccccc1Br`: the inhibition was 9.9% (active).

With `O=C(Cc1ccc([N+](=O)[O-])cc1)N/N=C/c1ccco1`, the inhibition was 3.38%.

As for `CC1=NN(C(=O)c2ccccc2Br)C(O)(c2cccnc2)C1` (centres undefined), the inhibition is 0.91%.

Regarding `NC(N)=NCCCc1cn(CC(=O)N2CCNCC2)nn1`, the inhibition was -8.27%.

Consider `COCCCNCC(=O)Nc1sc(C)c(C)c1C(=O)OC`, for which the inhibition was 1.07%.

In the case of `COc1ccc(OC)c(-c2csc(NC(=O)C3=NNC(=O)CC3)n2)c1`, the inhibition is -3.44%.

For the molecule `O=C(CSC1CC(=O)N(CCc2ccccc2)C1=O)Nc1ccc(Cl)cc1` (centres undefined), the inhibition is 0.85%.

On to `COC(=O)c1c(NC(=O)c2c(Cl)cnn2C)sc(C)c1C`, for which the inhibition was 11% (active).

In the case of `Cc1ccc(SCCC(=O)NCc2ccccn2)cc1`, the inhibition is 1.33%.

As for `COc1cccc(Cn2cnc3c([N+](=O)[O-])c(C)c(C)cc32)c1`, the inhibition was -3.58%.

Regarding `COc1ccc(C(=O)NC2CCN(C(=S)Nc3ccccc3)CC2)cc1`, the inhibition was -0.68%.

On to `COc1cc(NC(=O)N2CCOCC2)cc(OC)c1`, for which the inhibition was -5.26%.

As for `CN(C)S(=O)(=O)c1ccc(NC(=O)N2CCOCC2)cc1`, the inhibition was 15.2% (active).

In the case of `Cc1cccc(OCC(=O)Nc2ccccc2F)c1`, the inhibition was -6.74%.

Turning to `O=C1Oc2ccccc2C(=O)/C1=C/c1ccccc1O`, the inhibition is -4.42%.

With `O=C(CCn1c(=S)[nH]c2ccccc2c1=O)NCCCN1CCCC1=O`, the inhibition was -5.44%.

`CCC(=O)/C=C1\Sc2ccccc2N1CC`: the inhibition is 11.8% (active).

On to `COc1cc(/C=C2/C(=O)ON=C2C)ccc1OCc1cccc(F)c1`, for which the inhibition is 15.9% (active).

`CCNC(=O)N1c2ccccc2Sc2ccccc21`: the inhibition was -0.32%.

Regarding `CCN1/C(=C/c2ccc3ccc(C)cc3[n+]2CC)Sc2ccccc21`, the inhibition is -2.41%.

On to `C=CCn1c(=NC(=O)c2cccs2)sc2cc(NC(C)=O)ccc21`, for which the inhibition is -0.47%.

Regarding `Cc1ccc(S(=O)(=O)N2CCOCC2)cc1NC(=O)CSc1nnc(N)s1`, the inhibition was -3.38%.

In the case of `CCOC(=O)C1CCN(S(=O)(=O)c2cc(F)ccc2OC)CC1`, the inhibition was -2.34%.

Consider `CCn1c(/C=C/c2ccc([N+](=O)[O-])o2)nc2ccccc2c1=O`, for which the inhibition was -2.94%.

Turning to `COC(=O)/C(NC(C)=O)=C(\C)c1ccc(Cl)cc1`, the inhibition was -0.22%.

On to `CC(=O)Nc1ccc(S(=O)(=O)N2CCCC2C(=O)O)cc1` (centres undefined), for which the inhibition is 18.5% (active).

Consider `C=CCN(CC=C)CCOc1ccccc1[N+](=O)[O-]`, for which the inhibition was -2.7%.

Take `CCOC(=O)Cc1csc(NC(=O)C(C)(C)C)n1`: the inhibition was 5.04%.

Take `COc1ccc(N2C(=O)C(Cc3ccccc3)NC2=S)cc1` (centres undefined): the inhibition is -5.65%.

In the case of `CCCn1c(=S)[nH]c2ccc(C(F)(F)F)cc21`, the inhibition is -3.38%.

Regarding `Cc1ccc(N2C(=O)C3CC3C2=O)cc1` (centres undefined), the inhibition was -5.05%.

For the molecule `O=C1c2ccccc2C(=O)N1CCC(c1ccccc1)c1ccco1` (centres undefined), the inhibition is -3.81%.

For the molecule `CCCCN1C(=O)/C(=C(/C#N)C(N)=O)c2ccccc21`, the inhibition is -0.52%.

Consider `Cc1ccc(Sc2ccncc2S(N)(=O)=O)cc1`, for which the inhibition is -1.29%.

As to `O=C(c1ccccc1Cl)N(Cc1ccccc1F)N1C(=O)CCCC1=O`, the inhibition is -5.67%.

Consider `COc1cccc(CC2(CO)CCN(Cc3cnc(-c4cccc(C)c4)nc3)CC2)c1`, for which the inhibition was 10.2% (active).

For the molecule `O=C(CSc1nnc(Cn2cnc3ccccc32)o1)c1ccccc1`, the inhibition was -2.99%.

With `O=C(Nc1cccnc1)c1ccc(Cl)cc1[N+](=O)[O-]`, the inhibition was -3.45%.

`Cc1cc(C)cc(NC(=S)NCCCN2CCOCC2)c1`: the inhibition was -2.33%.

With `NC(=O)COc1ccc(C23CC4CC(CC(C4)C2)C3)cc1`, the inhibition was 6.59%.

Take `O=C(Nc1cccc(Cl)c1)Nc1ccccc1NS(=O)(=O)c1cccs1`: the inhibition was -2.46%.

Take `CCOc1ccc(-c2ccc(SCC(=O)N3CCOCC3)nn2)cc1`: the inhibition is -2.28%.

For `COc1cc(NC(=O)c2ccccc2NS(=O)(=O)c2ccc(Cl)s2)cc(OC)c1`, the inhibition is -0.12%.

On to `CCOC(=O)C1(Cc2cccc(OC)c2)CCN(C(C)CC(C)(C)O)CC1` (centres undefined), for which the inhibition was -0.39%.

Consider `NNC(=O)C1CC(O)CN1S(=O)(=O)c1ccc(Cl)cc1` (centres undefined), for which the inhibition is -8.75%.

As for `CC(=O)Oc1ccccc1C1=NN(C(C)=O)C(c2ccccc2)C1` (centres undefined), the inhibition was -1.75%.

Regarding `O=C(O)/C=C/c1ccc(S(=O)(=O)N2CCCCCC2)cc1`, the inhibition is -1.58%.

With `CCOc1ccc(NC(=O)CN2CCN(CC(=O)Nc3ccc(OC)cc3)CC2)cc1`, the inhibition was 11.1% (active).

As for `O=C(/C=C/c1ccc(Cl)cc1)Nc1ccc(S(=O)(=O)Nc2ncccn2)cc1`, the inhibition is 1.98%.

As to `CCN(C(=O)c1ccc(Br)cc1)c1ccccc1`, the inhibition was -0.76%.

In the case of `Oc1cccc2ccc(/C=C/c3ccc(Br)s3)nc12`, the inhibition was 0.35%.
